# Pf Dd2 growth = qHTS Primary assay for Inhibitors of Plasmodium falciparum Dd2 growth in vitro; P. falciparum Dd2 growth, SYBR Green, 72 h; Potency, µM (doses to about 28.9 µM), without a hit: at the highest dose activity, negative = inhibition, most hits filed as inhibitors; hit rate 4.3% among 120,000; active means well fitted inhibition curve with a large enough effect;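 further: plate controls were DMSO vehicle for no effect and reference drug for full effect; nearly all actives have a fitted effect of over 65% in size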
#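 Readout: SYBR Green fluorescence, 485 nm excitation, 535 nm emission, after ~16 h lysis at 37C. Before that, Dd2-infected red cells (2.5% hematocrit) grew 72 h with compound, 29 uM top final concentration.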
# * marks the source's active call; other numbers are inactive results; i = inactive; ! = repeats disagree; [ ] = dose if it differs, or a comment. This excerpt belongs to a sample that is enriched for hits. Potency means the concentration at half of the fitted maximal effect.
SMILES,Pf Dd2 growth
Fc1ccc(-c2cc(C3CCNCC3)[nH]n2)cc1,i[5.79 µM]
COc1ccc(Nc2c3c(nc4ccccc24)CCC3)cc1Cl,i
COc1cccc(CN2CC(Oc3ccccc3C(=O)NC3CC3)C2)n1,4µM*
CCOc1ccccc1C(=O)NCc1nnc2ccc(-c3ccccc3)nn12,-28%
CO[C@H]1C(=O)N(C(C)C)[C@H]1C1CCN(C(=O)CCc2ccccc2)CC1,-21%
COc1ccc(OC)c(NC(=O)c2ccc3c(c2)C(O)CCCCCN3C)c1 (stereo unspecified),i
CCN(CC)S(=O)(=O)c1cccc(C(=O)Nc2ccccc2C(=O)Nc2ccc(Cl)cc2)c1,10µM*
COCCN1C(=O)[C@H]2CN(CCC(C)C)C[C@H]2C1=O,14%
CC1CCCCN1Cc1c(O)ccc2c(=O)c(-c3ccc(Cl)cc3)c(C(F)(F)F)oc12 (stereo unspecified),10µM*
Cc1cccc(C)c1-n1ncc(C(=O)O)c1C1CCN(C(=O)OC(C)(C)C)CC1,-2%
FC(F)(F)c1cccc(C2=NOC3(CCN(Cc4ccccc4)CC3)C2)c1,-28%
CN(C)CCNc1cc(-c2ccc3ccccc3n2)c2cc[nH]c2n1,13µM*
Cc1[nH]ncc1CNC(=O)CCc1ccc2c(c1)CN(C(=O)NC(C)C)CCO2,5%
COCC1CCCN(Cc2nc(C(c3ccccc3)c3ccccc3)no2)C1 (stereo unspecified),11µM*
COc1ccccc1NC(=O)N1CCc2cc(OC)c(OC)cc2C1CNC(C)=O (stereo unspecified),9%
CC(=O)N1CCC(Cc2ncc(C)n2Cc2ccccc2)C1 (stereo unspecified),-13%
COc1ccc(OC2CN([S+](=O)([O-])c3cccc(C(F)(F)F)c3)C2)cc1,15%
CCN1C(=O)C2CC3(CCN(S(=O)(=O)N(C)C)CC3)CN2C1=O (stereo unspecified),4%
Cc1ccc2nc(-c3cc(NC(=O)c4ccc5c(c4)OCCO5)ccc3Cl)oc2c1,13%
O=C(c1ccccc1)N1CCOCC12CCN(Cc1ccc3[nH]ccc3c1)CC2,-7%[44.1 µM]
CC(C)NC(=O)c1cc(-c2ccc(S(C)(=O)=O)cc2)c2cnn(C)c2n1,3.2µM*
COc1cccc(N2C(=O)NC(=NC3CCCCC3)C23CCN(Cc2ccccc2)CC3)c1,-19%
CCN1C(=O)c2ccccc2Sc2ccc(NC(=O)Nc3cc(C)cc(C)c3)cc21,-11%
COc1ccc(CCN(Cc2ccncc2)C(=O)CC2COCCN2)cc1 (stereo unspecified),-21%
O=C(c1ccc(F)cc1)N1CCC2(CC1)N(c1ccccc1)C(=O)CS2(=O)=O,19%
SMILES,Pf Dd2 growth
Cc1ccc(-c2nc(-c3nnn4c3COC(c3ccccc3Cl)C4)no2)cc1 (stereo unspecified),-9%
CN(C)c1ccc(CN2CCOC[C@H]2c2ncc(-c3ccc(F)cc3)[nH]2)cc1,i
COc1ccc2cc1Nc1ccc(cc1)C[C@H](NCc1ccc(O)cc1)C(=O)N(C)[C@H](C(=O)NCCOc1ccccc1)C2,2.5µM*
O=c1[nH]c(C2CCN(CC3CCCC3)CC2)nc2ccc(F)cc12,-6%
CCc1nc2c(c(-c3ccc(Cl)cc3)n1)CN(Cc1ccsc1)CC2,5µM*
NC(=O)c1cnc2n1CCN(C(=O)c1cccc(Oc3ncccn3)c1)C2,-17%
O=C(Nc1ccc2ncnc(N3CCCCC3)c2c1)c1ccc(F)cc1,i
CCn1cnnc1CC1CCN(C(=O)C2CCN(Cc3nc(-c4ccc(C)cc4)oc3C)CC2)CC1,i
Cc1ccc(C)c(NC(=O)CN2C(=O)COc3ccc(Cl)cc32)c1,15%
O=C(NCCc1ccccc1)c1ccc2nccn2c1,-12%[44.1 µM]
CC1Oc2ccc(NC(=O)c3ccc([N+](=O)[O-])cc3)cc2CN(Cc2ccccc2F)C1=O (stereo unspecified),i
COc1ccc2[nH]c3c(c2c1)CCNC31CCN(C(=O)c2nccc3ccccc23)CC1,-24%
COC(=O)c1ccc(Nc2nnc(-c3ccc(C)c(S(=O)(=O)N4CCN(C)CC4)c3)c3ccccc23)cc1,1.6µM*
O=C(NCc1cc(F)ccc1F)c1csc(N2CCN(c3ccccc3F)CC2)n1,-4%
O=C(c1cnccn1)N1CCC(Oc2ccccc2-c2nc(-c3ccccc3)no2)C1 (stereo unspecified),-16%
COc1ccc(-c2nc3cc(C)ccc3cc2CN2CCC[C@@H]2C(N)=O)cc1OC,-43%
Cc1ccccc1-c1cnc2n[nH]c(-c3ccccc3)c2n1,i
C[C@H]1[C@@H]2[C@@H](O)C([C@H](C)C(=O)NCc3cccnc3)CC[C@@]2(C)CC[C@@H]1NC(=O)c1ccccn1 (stereo partly specified),i
O=C(Nc1ccc(C(F)(F)F)cc1)N1CCC2(CC1)C(=O)NCN2Cc1ccc(Cl)cc1,-5%
CS(=O)(=O)N1CCCN(Cc2ccc(C#N)cc2)CCNC(=O)CC1c1ccccc1 (stereo unspecified),-18%
Cc1ccc(-c2nc(C3CC(=O)N(C4CCCCC4)C3)no2)cc1 (stereo unspecified),55%
Cc1noc(C)c1-c1cc2cc(C(C)C)oc2c(N2CCS(=O)(=O)CC2)n1,i
COc1ccccc1C(=O)N[C@@H]1CN(Cc2ccncc2)C[C@H]1CN(C)C,-21%
CC(C)C(=O)N1C[C@@H]2CCCN3CCC[C@@H]([C@H]23)[C@H]1CCCC(=O)NCC1CC1,-1%
COc1ccc(NC(=O)c2cc3c(N4CCSCC4)nc(C)cn3n2)cc1F,28%
SMILES,Pf Dd2 growth
CCCCCCOc1ccc(C2C(=O)N(C3CCCCC3)CC(=O)N2CCCC)cc1 (stereo unspecified),8.9µM*
COc1ccc(-c2cn3c(n2)sc2cc(C(=O)NCCCN4CCCCCC4)ccc23)cc1,8.9µM*
CCOc1ccc(CN2CCCC(CCC(=O)Nc3ccccc3F)C2)cc1CO (stereo unspecified),i
Cc1ccc(-c2[nH]c3ccccc3c2SCCNC(=O)c2ccc(S(=O)(=O)N(C)C)cc2)cc1,8.9µM*
CC(C)CCNC(=O)C1CCC(CNS(=O)(=O)c2cccc3nsnc23)CC1 (stereo unspecified),3.2µM*
O=C(COc1ccc(Cl)c(Cl)c1)N1CCC2(CCCNC2=O)C1 (stereo unspecified),-19%
CCNC(=O)N1CCOc2ccc(CN3CCc4ccccc4C3)cc2C1,i
CCc1nc2c(c(-c3ccc(Cl)cc3)n1)CN(C(=O)c1ccccc1)CC2,i
CCOCCCNC(=O)CN1CC2CC(C1)[C@H]1CCCC(=O)N1C2 (stereo partly specified),-5%
COc1ccc(CC(=O)NCC(c2cccs2)S(=O)(=O)c2ccc(F)c(C)c2)cc1 (stereo unspecified),i
COc1ccc(CN2C(=O)COC[C@H]2C(=O)Nc2ccc(Cl)cc2)c(OC)c1,-13%
CC#CCn1cc2c3c(cccc31)[C@H](CC(C)C)N[C@H](C(=O)NCc1cccs1)C2,-12%[44.1 µM]
CC(C)CCNc1nc(Nc2ccccc2)c2cnn(C)c2n1,10µM*
COc1cccc(CNC(=O)CCc2cc3ccc(C)cc3[nH]c2=O)c1OC,-5%
Brc1ccc2nc(-c3ccccc3)c(Nc3ccc4c(c3)OCO4)n2c1,-13%
Cc1nc2c(c(-c3ccc(Cl)cc3)n1)CN([S+](=O)([O-])c1c(C)noc1C)CC2,i
